# Test results published in PubChem BioAssay.
# “And” between values parts separate entries of the source, which are not always exact repeats. Equal entries are not always repeated. Inconclusive results are not listed. The source made the active and inactive calls.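 How the source made its calls, unless noted: active means normalized viability below 100% at a tested concentration; inactive means the rest.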
# What was measured:
# [1] = viability loss in pontine glioma line – cell-based, SU-DIPG-XVII, MIPE5.0, CellTiter-Glo, qHTS, dose response (AID 1347060; cut-off not given, nearly all actives have AC50 up to about 26 µM;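 on AC50: cells exposed to compound for 48 hours before viability readout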); details: CellTiter-Glo ATP luminescence
# [2] = viability loss in pontine glioma line – cell-based, SU-DIPG-XIII, MIPE4.0, CellTiter-Glo, qHTS, dose response (AID 1347061; cut-off not given, nearly all actives have AC50 up to about 37 µM;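 further: cells exposed to compound for 48 hours before readout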); details: CellTiter-Glo ATP luminescence
# [3] = viability loss in pontine glioma line – cell-based, SU-DIPG-IV, MIPE4.0, CellTiter-Glo, qHTS, dose response (AID 1347063; cut-off not given, nearly all actives have AC50 up to about 30 µM;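 further: compound exposure lasted 48 hours before the viability readout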); details: CellTiter-Glo ATP luminescence
# [4] = viability loss in pontine glioma line – cell-based, SU-DIPG-XXV, MIPE5.0, CellTiter-Glo, qHTS, dose response (AID 1347065; cut-off not given, nearly all actives have AC50 up to about 26 µM;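 further: cells exposed to compound for 48 hours before ATP readout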); details: CellTiter-Glo ATP luminescence
# [5] = compounds altering HSF1 focus formation in cells – imaging, Selleck Cancer Library (AID 1347162; in the data active means plate-normalised HSF1 focus index below about 0.46); details: human cells, HSF1 nuclear foci imaging, at 10 µM; SSMD: measured here: HSF1 foci SSMD mean; cell count: measured here: cell number; plate-normalised HSF1 focus index: stronger effect = lower value
# [6] = drug combination growth inhibition, ovarian cancer – cell-based, oncology-focused library, rucaparib conditional, profiling panel (AID 1508598); details: patient-derived ovarian cancer cells, CellTiter-Glo viability, 144 h, stronger effect = lower value
# [7] = growth inhibition, single agent or in combination, cell-based, chromothripsis tumors, cisplatin or BGB combos (AID 1671449; in the data active means inhibition above about 80%;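 further: cells exposed for 96 hours; 0% = vehicle DMSO and 100% = killing by high DMSO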); details: LFS_MB_P medulloblastoma cells
# [8] = growth inhibition, single agent and combos, cell-based, chromothripsis tumors, cisplatin or BGB combos (AID 1671450; in the data active means inhibition above about 80%;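 further: cells exposed to compound for four days; 0% = vehicle DMSO and 100% = cell killing by high DMSO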); details: HDN33 neuroblastoma cells, stronger effect = higher value
# [9] = growth inhibition, single agents and combos, ICB984, cell-based, cisplatin or BGB combos, synergistic combos for chromothripsis tumors (AID 1671451; call rule not given here;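 further: cells exposed for 96 hours before readout; 0% = vehicle DMSO and 100% = killing by high DMSO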); details: ICB984 medulloblastoma cells, drug combinations, stronger effect = higher value
# [10] = growth inhibition, single agents and combos, HTB85, cell-based, BGB or cisplatin IC20 combos, synergistic combos for chromothripsis tumors (AID 1671453; in the data active means inhibition above about 80%;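 further: cells exposed for 96 hours before readout; 0% = vehicle DMSO and 100% = high DMSO killing control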); details: HTB85 osteosarcoma cells, drug combinations, stronger effect = higher value
# [11] = growth inhibition, MDA-MB-436, cell-based, BGB or cisplatin combos, synergistic combos for chromothripsis tumors (AID 1671458; call rule not given here;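 further: cells exposed for 96 hours; 0% = vehicle DMSO and 100% = killing by high DMSO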); details: MDA-MB-436 breast carcinoma growth inhibition, drug combinations, stronger effect = higher value
# [12] = BT084 cell growth, single and combined drugs, ICGC_MB145, cisplatin and BGB IC40 combos (AID 1671461; in the data active means inhibition above about 80%;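 further: cells exposed to drugs for 96 hours; 0% = vehicle DMSO and 100% = high DMSO full killing control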); details: BT084 medulloblastoma cells, drug combinations, stronger effect = higher value
# [13] = growth inhibition of DIPG cells – cell-based, MIPE4.0 library, CellTiter-Glo luminescence, qHTS (AID 1347066; cut-off not given, nearly all actives have AC50 up to about 30 µM;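 further: cells exposed to compound for 48 hours before readout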); details: SU-DIPG-VI viability, CellTiter-Glo ATP luminescence
# [14] = JHH-DIPG-1 glioma cell viability, MIPE5.0 library, CellTiter-Glo luminescence, qHTS (AID 1347067; cut-off not given, nearly all actives have AC50 up to about 26 µM;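 further: cells exposed to compound for 48 hours before readout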); details: JHH-DIPG-1 glioma viability, CellTiter-Glo ATP luminescence
# [15] = growth inhibition of DIPG cells – cell-based, MIPE5.0 library, qHTS (AID 1347068; cut-off not given, nearly all actives have IC50 up to about 30 µM); details: SU-DIPG-XXV viability
smiles,measurement,setting,value
C[C@@H]1CN(CC(=O)Nc2ccc3c(c2)Cc2cccc(-c4cc(=O)cc(N5CCOCC5)o4)c2S3)C[C@H](C)O1,AC50,[1],23.5 µM (active)
same,outcome,[2],inactive
same,AC50,[3],13.2 µM (active)
same,AC50,[4],18.6 µM (active)
same,SSMD,[5],2.96
same,cell count,[5],6620
same,plate-normalised HSF1 focus index,[5],1.15 (inactive)
same,viability,"[6]; at 0.000305 µM, OCI-C5x cells, with rucaparib 10 µM, 100% = cells with rucaparib alone",106% (inactive)
same,viability,"[6]; at 0.000305 µM, OCI-C5x cells, without rucaparib",116% (inactive)
same,viability,"[6]; at 0.000305 µM, OCI-P5x cells, with rucaparib 20 µM, 100% = cells with rucaparib alone",111% (inactive)
same,viability,"[6]; at 0.000305 µM, OCI-P5x cells, without rucaparib",119% (inactive)
same,viability,"[6]; at 0.00122 µM, OCI-C5x cells, with rucaparib 10 µM, 100% = cells with rucaparib alone",108% (inactive)
same,viability,"[6]; at 0.00122 µM, OCI-C5x cells, without rucaparib",123% (inactive)
same,viability,"[6]; at 0.00122 µM, OCI-P5x cells, with rucaparib 20 µM, 100% = cells with rucaparib alone",108% (inactive)
same,viability,"[6]; at 0.00122 µM, OCI-P5x cells, without rucaparib",121% (inactive)
same,viability,"[6]; at 0.00488 µM, OCI-C5x cells, with rucaparib 10 µM, 100% = cells with rucaparib alone",112% (inactive)
same,viability,"[6]; at 0.00488 µM, OCI-C5x cells, without rucaparib",129% (inactive)
same,viability,"[6]; at 0.00488 µM, OCI-P5x cells, with rucaparib 20 µM, 100% = cells with rucaparib alone",108% (inactive)
same,viability,"[6]; at 0.00488 µM, OCI-P5x cells, without rucaparib",108% (inactive)
same,viability,"[6]; at 0.0195 µM, OCI-C5x cells, with rucaparib 10 µM, 100% = cells with rucaparib alone",113% (inactive)
same,viability,"[6]; at 0.0195 µM, OCI-C5x cells, without rucaparib",128% (inactive)
same,viability,"[6]; at 0.0195 µM, OCI-P5x cells, with rucaparib 20 µM, 100% = cells with rucaparib alone",104% (inactive)
same,viability,"[6]; at 0.0195 µM, OCI-P5x cells, without rucaparib",108% (inactive)
same,viability,"[6]; at 0.0781 µM, OCI-C5x cells, with rucaparib 10 µM, 100% = cells with rucaparib alone",110% (inactive)
same,viability,"[6]; at 0.0781 µM, OCI-C5x cells, without rucaparib",127% (inactive)
same,viability,"[6]; at 0.0781 µM, OCI-P5x cells, with rucaparib 20 µM, 100% = cells with rucaparib alone",107% (inactive)
same,viability,"[6]; at 0.0781 µM, OCI-P5x cells, without rucaparib",109% (inactive)
same,viability,"[6]; at 0.313 µM, OCI-C5x cells, with rucaparib 10 µM, 100% = cells with rucaparib alone",106% (inactive)
same,viability,"[6]; at 0.313 µM, OCI-C5x cells, without rucaparib",132% (inactive)
same,viability,"[6]; at 0.313 µM, OCI-P5x cells, with rucaparib 20 µM, 100% = cells with rucaparib alone",102% (inactive)
same,viability,"[6]; at 0.313 µM, OCI-P5x cells, without rucaparib",98.9% (active)
same,viability,"[6]; at 1.25 µM, OCI-C5x cells, with rucaparib 10 µM, 100% = cells with rucaparib alone",101% (inactive)
same,viability,"[6]; at 1.25 µM, OCI-C5x cells, without rucaparib",138% (inactive)
same,viability,"[6]; at 1.25 µM, OCI-P5x cells, with rucaparib 20 µM, 100% = cells with rucaparib alone",91.6% (active)
same,viability,"[6]; at 1.25 µM, OCI-P5x cells, without rucaparib",93.8% (active)
same,viability,"[6]; at 5 µM, OCI-C5x cells, with rucaparib 10 µM, 100% = cells with rucaparib alone",106% (inactive)
same,viability,"[6]; at 5 µM, OCI-C5x cells, without rucaparib",132% (inactive)
same,viability,"[6]; at 5 µM, OCI-P5x cells, with rucaparib 20 µM, 100% = cells with rucaparib alone",76.3% (active)
same,viability,"[6]; at 5 µM, OCI-P5x cells, without rucaparib",81.8% (active)
same,inhibition,"[7]; at 0.5 µM, stronger effect = higher value",-5.76% (inactive) and -8.68% (inactive)
same,inhibition,"[7]; measured here: combination with BGB IC20, at 0.005 µM",12.1% and -26.9%
same,inhibition,"[7]; measured here: combination with BGB IC40, at 0.005 µM",76.1% and -29.5%
same,inhibition,"[7]; measured here: combination with BGB IC40, at 0.05 µM",-11.7% and -51.5%
same,inhibition,"[7]; measured here: combination with cisplatin, at 0.5 µM, stronger effect = higher value",39.6% and -32.3%
same,inhibition,"[7]; measured here: combination with cisplatin, at 5 µM, stronger effect = higher value",-23.3% and -90%
same,inhibition,"[8]; BGB combo, at 5 µM",2.05% and 13.3%
same,inhibition,[8]; at 0.5 µM,-17.5% (inactive) and -12.8% (inactive)
same,inhibition,"[8]; cisplatin combo, at 5 µM",-12.4% and 5.9%
same,inhibition,"[8]; measured here: with BGB IC20 combination, at 0.5 µM",-16.8% and -1.93%
same,inhibition,"[8]; measured here: with cisplatin IC20 combination, at 0.5 µM",-12.5% and -11.1%
same,inhibition,"[8]; single agent, at 5 µM",-33.9% and 16.4%
same,inhibition,"[9]; BGB IC20 combo, at 0.005 µM",4.72% and 10.1%
same,inhibition,"[9]; BGB IC40 combo, at 0.005 µM",-39.9% and -9.84%
same,inhibition,"[9]; BGB IC40 combo, at 0.05 µM",3.85% and -15.8%
same,inhibition,[9]; at 0.5 µM,-19.3% (inactive) and -37.2% (inactive)
same,inhibition,"[9]; cisplatin combo, at 0.05 µM",-0.996% and -20%
same,inhibition,"[9]; cisplatin combo, at 0.5 µM",-20.2% and -42.2%
same,inhibition,"[9]; cisplatin combo, at 5 µM",2.43% and -58.6%
same,inhibition,"[9]; measured here: 5 uM single agent, at 5 µM",-28.1% and -5.43%
same,inhibition,[10]; at 0.5 µM,-24.8% (inactive) and -13.9% (inactive)
same,inhibition,"[10]; measured here: with BGB IC20, at 0.5 µM",-22.3% and -11.4%
same,inhibition,"[10]; measured here: with BGB IC20, at 5 µM",-3.78% and 16.9%
same,inhibition,"[10]; measured here: with cisplatin IC20, at 0.5 µM",-22.4% and -22.3%
same,inhibition,"[10]; measured here: with cisplatin IC20, at 5 µM",1.95% and -37.3%
same,inhibition,"[10]; single agent, at 5 µM",-2.38% and 8.59%
same,inhibition,[11]; at 0.5 µM,-6.48% (inactive) and -14.8% (inactive)
same,inhibition,"[11]; measured here: BGB combination, at 0.5 µM",-1.79% and -20.6%
same,inhibition,"[11]; measured here: BGB combination, at 5 µM",17.7% and 3.62%
same,inhibition,"[11]; measured here: cisplatin combination, at 0.5 µM",-20.7% and -21.7%
same,inhibition,"[11]; measured here: cisplatin combination, at 5 µM",7.96% and -7.31%
same,inhibition,[12]; at 0.5 µM,-1.92% (inactive) and -6.86% (inactive)
same,inhibition,"[12]; cisplatin combination, at 0.5 µM",-3.42% and -23.5%
same,inhibition,"[12]; cisplatin combination, at 5 µM",-136% and -3.01%
same,inhibition,"[12]; measured here: BGB IC40 combination 0.05 uM, at 0.05 µM",-6.42% and -21%
same,inhibition,"[12]; single agent, at 5 µM",4.22% and -18.6%
COc1ccc(-c2oc3c(CC=C(C)C)c(OC4O[C@H](CO)[C@@H](O)[C@H](O)[C@H]4O)cc(O)c3c(=O)c2OC2O[C@@H](C)[C@H](O)[C@@H](O)[C@H]2O)cc1 (stereo partly specified),outcome,[1],inactive
same,outcome,[2],inactive
same,AC50,[3],14.8 µM (active)
same,outcome,[4],inactive
same,AC50,[13],14.8 µM (active)
same,outcome,[14],inactive
same,outcome,[15],inactive
COc1cc(C(C)C)c2c(c1)S(=O)(=O)N(COc1cc(=O)n3cccc(OCCN4CCCCC4)c3n1)C2=O,AC50,[1],23.5 µM (active)
same,outcome,[2],inactive
same,AC50,[4],20.9 µM (active)
C[C@]12CC[C@@H]3c4ccc(O)cc4CC[C@H]3[C@@H]1[C@@H](O)[C@@H](O)[C@@H]2O,outcome,[1],inactive
same,outcome,[2],inactive
same,outcome,[3],inactive
same,outcome,[13],inactive
same,outcome,[14],inactive
same,outcome,[15],inactive
